Assay results published in PubChem BioAssay (NCATS).
“And” between values parts separate entries of the source, which are not always exact repeats. Equal entries are not always repeated. Results filed as inconclusive are left out. Where a call stands in place of a potency, no number is given. The source made the active and inactive calls. Calls follow the shape of the dose curve; as a rule, active = well fitted inhibition curve with a large enough effect; inconclusive = small, poorly fitted or top-dose-only effect; inactive = no such curve, though single readings can be large or run the other way.

Assay: BET inhibitor-based combinations targeting novel dependencies in MECOM-rearranged (r) AML: HNT-34 cell line (AID 2202234); also: nearly all actives have a fitted effect of over 35% in size
Conditions: HNT-34 AML viability, CellTiter-Glo luminescence, 48 h; series mostly up to 46 µM
Excerpt: Ecotropic viral insertion site 1 (EVI1) is located on chromosome 3q26.2 as part of the MECOM (MDS and EVI1 complex) locus. Under normal hematopoiesis, EVI1 is a regulator of hematopoietic stem cell maintenance and self-renewal and EVI1 levels decrease as the cells differentiate. In approximately 5-10% of de novo acute myeloid leukemia (AML) EVI1 is aberrantly expressed, including Chromosomal inv(3)(q21;q26.2) or t(3;3)(q21;q26.2) alterations (MECOM-r) that account for about 50% of AML with EVI1 overexpression 31. AMLs with high levels of EVI1 have a poor prognosis and an overall survival time averaging between 10-14 months. EVI1 overexpression confers resistance in leukemia cells, highlighting the need to develop new targeted therapies for EVI1 overexpressing AMLs. Here, we performed an unbiased chemical drug screening by evaluating the single agent activity of a collection of 2,480 oncology-focused, approved and investigational drugs (NCATS Mechanism Interrogation Plates, MIPE v5.0) against a panel of seven AML cell lines. These included four MECOM-r cell-lines (AML-191, AML-194, UCSD-AML1 and HNT-34) and three non-MECOM-r AMLs (MV4-11, OCI-AML3 and SET-2). Exploiting the mechanistic redundancy built in the library, we identified target-level sensitivities in MECOM-r AML cells and relative activity as compared to other AML subtypes.
A collection of 2480 mechanistically annotated dugs (MIPE v5.0) was used to screen four 3q26.2 rearranged AML cell lines and three non-3q26.2 rearranged AML cell lines. This library purposely exploits redundancy by including multiple inhibitors of key onco-targets, while simultaneously encompassing mechanistic diversity, targeting more than 800 distinct mechanisms of action. Briefly, cells were seeded in 5 uL of growth media using a Multidrop Combi dispenser into 1536 well white polystyrene tissue culture treated plates (Corning) at a density of 500cells/well. For each cell-line, for each of the 2480 drugs in MIPE v5.0 library, an 11-point dose curve was generated via a 1536 pin-tool. Plates were incubated for 48 hr at standard incubator conditions, covered by a stainless steel gasketed lid to prevent evaporation. Cell viability was determined by luminescence based, Cell Titer Glo assay (Promega). In detail, 3 uL of Cell Titer Glo were added to each well and plates were incubated at room temperature for 15 min with a stainless-steel lid in place. Luminescence readings were taken using a Viewlux (PerkinElmer) with a 2 s exposure time per plate. Compound dose-response curves were normalized to DMSO and empty well controls on each plate. Quantitative drug activity data from dose-response curves was determined utilizing area Under the Curve (AUC) and Z-transformed AUC (Z-AUC, a mean-centering transformation applied to each individual cell-line screened).
Potency is read from the fitted curve at half-maximal effect.

Row | Structure (SMILES) | Potency
1 | Cc1cc(F)c(C(=O)Nc2cccc(-c3nncn3C(C)C)n2)cc1-n1cnc(C2CC2)c1 | 20.9 µM (active)
2 | O=C(O)c1cn(-c2ccc(F)cc2)c2cc(N3CCNCC3)c(F)cc2c1=O | inactive
3 | COCCOc1ccc(N2CCN(CCn3ncc4c3nc(N)n3nc(-c5ccco5)nc43)CC2)cc1 | inactive
4 | COc1cc(C(=O)NC2CCN(C)CC2)ccc1Nc1ncc2c(n1)N(C1CCCC1)CCC(=O)N2C(C)C | 16.6 µM (active)
5 | COC(=O)Nc1nc2ccc(C(=O)c3ccc(F)cc3)cc2[nH]1 | 0.417 µM (active)
6 | Cc1cccc(-c2[nH]c(C(C)(C)C)nc2-c2ccc3c(c2)OCO3)n1 | 6.61 µM (active)
7 | COc1ccc(Nc2nccc(NCCO)n2)cc1 | inactive
8 | CC(NCCc1ccc(O)cc1)C(O)c1ccc(O)cc1 (stereo not given) | inactive
9 | Cc1ccc(C(=O)Nc2ccc(CN3CCN(C)CC3)c(C(F)(F)F)c2)cc1C#Cc1cnc2cccnn12 | 0.0083 µM (active)
10 | Oc1ccc2ccccc2c1SSc1c(O)ccc2ccccc12 | 18.6 µM (active)
11 | Clc1ccccc1CN1CCc2sccc2C1 | inactive
12 | CN(C)C(=O)C(CCN1CCC(O)(c2ccc(Cl)cc2)CC1)(c1ccccc1)c1ccccc1 | 20.9 µM (active)
13 | CCN1CCN(CC(=O)Nc2ccc(-c3cccc4c(=O)cc(N5CCOCC5)oc34)c3sc4ccccc4c23)CC1 | 5.74 µM (active)
14 | C[C@@H]1CN(Cc2ccc(F)cc2)[C@@H](C)CN1C(=O)c1cc2c(C(=O)C(=O)N(C)C)cn(C)c2cc1Cl | inactive
15 | C#Cc1cccc(Nc2ncnc3cc(OCCOC)c(OCCO)cc23)c1 | 2.63 µM (active)
16 | COc1cccc2c1C(=O)c1c(O)c3c(c(O)c1C2=O)C[C@@](O)(C(=O)CO)C[C@@H]3O[C@H]1C[C@H](N)[C@H](OC2CCCCO2)[C@H](C)O1 (stereo not given in full) | 332 nM (active) and 235 nM (active)
17 | C[C@H](CCC(=O)O)[C@H]1CCC2C3C[C@H](O)[C@@H]4C[C@H](O)CC[C@]4(C)C3CC[C@@]21C (stereo not given in full) | inactive
18 | O=C1NCCc2[nH]c(-c3ccncc3)cc21 | 3.32 µM (active)
19 | NS(=O)(=O)OC[C@@H]1C[C@@H](n2ccc3c(N[C@H]4CCc5ccccc54)ncnc32)C[C@@H]1O | 0.372 µM (active)
20 | CN(C)Cc1c(C(=O)NCCOc2ccc(C(=O)NO)cc2)oc2ccccc12 | 0.934 µM (active)

Row | Structure (SMILES) | Potency
21 | CC(C)C[C@H](NC(=O)[C@H](Cc1ccccc1)NC(=O)c1cnccn1)B(O)O | 0.0148 µM (active)
22 | Cc1cnc(C(=O)O)c[n+]1[O-] | inactive
23 | CN(CCOc1ccc(NS(C)(=O)=O)cc1)CCc1ccc(NS(C)(=O)=O)cc1 | inactive
24 | CC#CC(=O)N1CCC[C@H]1c1nc(-c2ccc(C(=O)Nc3ccccn3)cc2)c2c(N)nccn12 | inactive
25 | CCc1ccc(/C=C2/SC(=S)NC2=O)cc1 | inactive
26 | Cc1cc(OCCCS(C)(=O)=O)cc(C)c1-c1cccc(COc2ccc3c(c2)OC[C@H]3CC(=O)O)c1 | inactive
27 | O=C(O)C(O)Cc1ccc(O)c(O)c1 (stereo not given) | inactive
28 | CO[C@@H]1[C@@H](OC(N)=O)[C@@H](O)[C@H](Oc2ccc3c(O)c(NC(=O)c4ccc(O)c(CC=C(C)C)c4)c(=O)oc3c2C)OC1(C)C | inactive
29 | COc1ccc(C2CNC(=O)C2)cc1OC1CCCC1 (stereo not given) | inactive
30 | Nc1nc2c(c(=O)[nH]1)N(C=O)[C@H](CNc1ccc(C(=O)N[C@@H](CCC(=O)O)C(=O)O)cc1)CN2 | inactive
31 | COc1ccc(/C=C/C(=O)Nc2ccccc2C(=O)O)cc1OC | inactive
32 | Cc1c(CCOc2ccc(C(=O)O)cc2)c2cc(Cl)ccc2n1C(c1ccccc1)c1ccccc1 | inactive
33 | CCn1cc(C(=O)O)c(=O)c2cc(F)c(N3CCN(C)CC3)cc21 | inactive
34 | COc1ccc(-c2nc3ccc(C4=NNC(=O)CC4C)cc3[nH]2)cc1 (stereo not given) | 8.33 µM (active)
35 | CC(C)[C@H](O)C(=O)N[C@@H](C)C(=O)N[C@@H]1C(=O)N(C)CCc2ccccc21 | inactive
36 | CNC(=O)c1ccc(Nc2ncc(C(F)(F)F)c(NCc3nccnc3N(C)S(C)(=O)=O)n2)cc1 | 1.86 µM (active)
37 | COc1cc2ncnc(Oc3cccc(NC(=O)Nc4cc(C(C)(C)C(F)(F)F)on4)c3)c2cc1OC | 0.209 µM (active)
38 | CS(=O)(=O)c1ccc(C2=C(c3ccccc3)C(=O)OC2)cc1 | inactive
39 | Cn1cnc2c1c(=O)[nH]c(=O)n2C | inactive
40 | CS(=O)(=O)Nc1ccc([N+](=O)[O-])cc1Oc1ccccc1 | inactive
